Consider six compounds from PubChem BioAssay.

For experiment [1], the system named is Plasmodium falciparum Sir2 (PF13_0152, Sir2A). Description: Plasmodium falciparum Sir2A binding compounds – biochemical, small-molecule microarray, 635 nm fluorescence, primary screen (AID 1098).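 Further: score merges spot fluorescence intensity with its signal-to-noise ratio.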 As to conditions: fluorescence 635 nm, higher = more signal.
Experiment [2] can be described thus: probe aDKK1 binding to arrayed compounds – biochemical, biotinylated probe, 635/667 nm fluorescence, primary screen (AID 1099).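 Further: score merges 667nm spot fluorescence with signal to noise across triplicate slides.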 As to conditions: small-molecule microarray, higher = more signal.
Experiment [3] in a line: probe aCHRDL2 binding to arrayed compounds – biochemical, biotinylated probe, 635/667 nm fluorescence, primary screen (AID 1100). As to conditions: small-molecule microarray, higher = more signal.
Experiment [4] in a line: change in splice reporter luminescence, either direction, cell-based, HEK293, spliceosome inhibition project, primary screen (AID 1101).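 Further: HEK293 cells carrying a splicing-competent luciferase reporter gene; test concentration not given here.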 Conditions: HEK293 splicing luciferase reporter, 24 h, higher = more signal, called active from +8 up or from −8 down.
Experiment [5] addresses Fibroblast growth factor 10 (Homo sapiens) (UniProt O15520). Description: compounds binding fibroblast growth factor 10 – biochemical, small-molecule microarray, 635 nm fluorescence, primary screen (AID 1102). Conditions: FGF10 binding, fluorescence 635 nm, higher = more signal.
The subject of experiment [6] is glycogen synthase kinase-3 (GSK3A per assay name; protocol says GSK3B). The experiment can be described thus: compounds binding glycogen synthase kinase-3 – biochemical, small-molecule microarray, 635 nm fluorescence, GSK3A, primary screen (AID 1103). Further: the record names both GSK3A and GSK3B. As to conditions: fluorescence 635 nm, higher = more signal.
The target of experiment [7] is Epidermal growth factor receptor (Homo sapiens) (UniProt P00533). Description: compounds binding epidermal growth factor receptor – biochemical, small-molecule microarray, 635 nm fluorescence, primary screen (AID 1104).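 Further: score merges 667 nm emission intensity with spot signal to noise over triplicate slides.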 As to conditions: EGFR binding, higher = more signal.
Experiment [8] addresses Follistatin-related protein 3 (Homo sapiens) (UniProt O95633). The experiment can be described thus: compounds binding follistatin-related protein 3 – biochemical, small-molecule microarray, 635 nm fluorescence, primary screen (AID 1105).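 Further: score merges emission near 667 nm and signal to noise per printed spot across three slides.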 As to conditions: FSTL3 binding, higher = more signal.
Experiment [9] deals with Dickkopf-related protein 1 (Homo sapiens) (UniProt O94907). The experiment can be described thus: small molecules binding DKK1 protein – biochemical, small-molecule microarray, 635 nm fluorescence scan, primary screen (AID 1106).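 Further: score merges emission near 667 nm with signal to noise over three replicate slides.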 As to conditions: higher = more signal.
For experiment [10], the system named is Inhibin beta A chain (activin A). Description: small molecules binding activin A – biochemical, small-molecule microarray, 635 nm fluorescence scan, primary screen (AID 1107).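 Further: mouse activin A protein probed at 4.33 µg/mL on printed slides; score merges bound-protein fluorescence near 667 nm with spot signal-to-noise.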 As to conditions: INHBA, higher = more signal.
Experiment [11] deals with Human papillomavirus type 1a protein E7 (residues 44-93). Description: small molecules binding HPV E7 44-93 – biochemical, small-molecule microarray, residues 44-93, 635 nm fluorescence, primary screen (AID 1108).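 Further: E7 fragment applied at 1 µg/mL in TBST for 1 h at 4 C; score combines spot fluorescence with its signal to noise ratio.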 Conditions: fluorescence 635 nm, higher = more signal.
A short description of experiment [12]: hepatitis C replication reporter changes, two-sided – Huh7 cells, luciferase reporter, HCV replication inhibitor project, primary screen (AID 1109).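 Further: huh7 hepatoma cells harbouring a luciferase neomycin HCV replicon reporter; luciferase luminescence as measure of HCV replicon replication; test concentration not given here.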 Conditions: Huh7 HCV replicon luciferase reporter, 48 h; higher = more signal. (In general: In a reporter assay the amount or activity of a reporter protein is the signal.)
In experiment [13] the target is Left-right determination factor 2 (Homo sapiens) (UniProt O00292). The experiment can be described thus: small molecules binding LEFTY2 protein – biochemical, small-molecule microarray, 635 nm fluorescence scan, primary screen (AID 1110). As to conditions: higher = more signal.
The target in experiment [14] is Calmodulin-1 (Homo sapiens) (UniProt P0DP23). The experiment can be described thus: small molecules binding calmodulin-1 with EGTA – biochemical, small-molecule microarray, Cy5-labelled CALM1, profiling panel (AID 1111).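 Further: labelled calmodulin applied in Tris saline Tween buffer holding calcium plus EGTA and DTT.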 As to conditions: Cy5-CALM1 binding fluorescence, higher = more signal.
For experiment [15] the target is unchanged. The experiment can be described thus: small molecules binding Ca-loaded calmodulin-1 – biochemical, small-molecule microarray, Cy5-labelled CALM1, plus calcium, artefact control for SMM control-protein annotation, profiling panel (AID 1112).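 Further: score merges spot fluorescence with signal to noise from triplicate slides.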 As to conditions: Cy5-CALM1 binding fluorescence, higher = more signal.
Experiment [16] can be described thus: probe aWnt5a binding to arrayed compounds – biochemical, biotinylated probe, 635/667 nm fluorescence, primary screen (AID 1113).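 Further: score merges 667 nm fluorescence intensity with signal-to-noise per printed feature.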 As to conditions: small-molecule microarray, higher = more signal.
A short description of experiment [17]: probe aShh binding to arrayed compounds – biochemical, biotinylated probe, 635/667 nm fluorescence, primary screen (AID 1114).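 Further: probe is biotin-labelled aShh protein from a stem cell growth factor screen; measures binding of labelled protein to compounds printed on the slide; score merges feature fluorescence at 667 nm with signal-to-noise.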 Conditions: small-molecule microarray, higher = more signal.
The nature of experiment [18]: probe aNog binding to arrayed compounds – biochemical, biotinylated probe, 635/667 nm fluorescence, primary screen (AID 1115).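 Further: probe is biotinylated aNog protein used at 0.15 µg/mL for 1 h at 4 C; z-score combines 667 nm fluorescence of each spot with its signal to noise.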 Conditions: small-molecule microarray, higher = more signal.
The target of experiment [19] is Torsin-1A-interacting protein 1 (Homo sapiens) (UniProt Q5JTV8). The experiment can be described thus: compound microarray binding of lysate hLAP1 – cell lysate, small-molecule microarray, COS7 lysate, 635/667 nm fluorescence, primary screen (AID 1116). As to conditions: 635 nm fluorescence, higher = more signal.
For experiment [20], the target named is Alpha-bungarotoxin (Bungarus multicinctus) (UniProt P60615). Description: compounds binding labelled alpha-BTX control protein – biochemical, small-molecule microarray, Alexa647 label, 635/667 nm fluorescence, artefact control for SMM control protein annotation, profiling panel (AID 1117). Conditions: alpha-BTX-A647 binding fluorescence, higher = more signal.

The source made the active and inactive calls.

Fibroblast growth factor 10 (Homo sapiens), sequence (O15520 whole entry, looked up): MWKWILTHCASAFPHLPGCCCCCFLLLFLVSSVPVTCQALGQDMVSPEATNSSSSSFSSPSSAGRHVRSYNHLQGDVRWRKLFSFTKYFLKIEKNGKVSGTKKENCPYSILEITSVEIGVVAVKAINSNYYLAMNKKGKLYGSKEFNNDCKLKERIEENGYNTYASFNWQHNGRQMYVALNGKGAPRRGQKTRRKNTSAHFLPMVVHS
Alpha-bungarotoxin (Bungarus multicinctus), sequence (P60615 whole entry, looked up): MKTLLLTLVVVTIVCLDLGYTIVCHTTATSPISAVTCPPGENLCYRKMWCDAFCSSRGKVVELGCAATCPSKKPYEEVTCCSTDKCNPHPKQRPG
Epidermal growth factor receptor (Homo sapiens), sequence (P00533 whole entry, looked up): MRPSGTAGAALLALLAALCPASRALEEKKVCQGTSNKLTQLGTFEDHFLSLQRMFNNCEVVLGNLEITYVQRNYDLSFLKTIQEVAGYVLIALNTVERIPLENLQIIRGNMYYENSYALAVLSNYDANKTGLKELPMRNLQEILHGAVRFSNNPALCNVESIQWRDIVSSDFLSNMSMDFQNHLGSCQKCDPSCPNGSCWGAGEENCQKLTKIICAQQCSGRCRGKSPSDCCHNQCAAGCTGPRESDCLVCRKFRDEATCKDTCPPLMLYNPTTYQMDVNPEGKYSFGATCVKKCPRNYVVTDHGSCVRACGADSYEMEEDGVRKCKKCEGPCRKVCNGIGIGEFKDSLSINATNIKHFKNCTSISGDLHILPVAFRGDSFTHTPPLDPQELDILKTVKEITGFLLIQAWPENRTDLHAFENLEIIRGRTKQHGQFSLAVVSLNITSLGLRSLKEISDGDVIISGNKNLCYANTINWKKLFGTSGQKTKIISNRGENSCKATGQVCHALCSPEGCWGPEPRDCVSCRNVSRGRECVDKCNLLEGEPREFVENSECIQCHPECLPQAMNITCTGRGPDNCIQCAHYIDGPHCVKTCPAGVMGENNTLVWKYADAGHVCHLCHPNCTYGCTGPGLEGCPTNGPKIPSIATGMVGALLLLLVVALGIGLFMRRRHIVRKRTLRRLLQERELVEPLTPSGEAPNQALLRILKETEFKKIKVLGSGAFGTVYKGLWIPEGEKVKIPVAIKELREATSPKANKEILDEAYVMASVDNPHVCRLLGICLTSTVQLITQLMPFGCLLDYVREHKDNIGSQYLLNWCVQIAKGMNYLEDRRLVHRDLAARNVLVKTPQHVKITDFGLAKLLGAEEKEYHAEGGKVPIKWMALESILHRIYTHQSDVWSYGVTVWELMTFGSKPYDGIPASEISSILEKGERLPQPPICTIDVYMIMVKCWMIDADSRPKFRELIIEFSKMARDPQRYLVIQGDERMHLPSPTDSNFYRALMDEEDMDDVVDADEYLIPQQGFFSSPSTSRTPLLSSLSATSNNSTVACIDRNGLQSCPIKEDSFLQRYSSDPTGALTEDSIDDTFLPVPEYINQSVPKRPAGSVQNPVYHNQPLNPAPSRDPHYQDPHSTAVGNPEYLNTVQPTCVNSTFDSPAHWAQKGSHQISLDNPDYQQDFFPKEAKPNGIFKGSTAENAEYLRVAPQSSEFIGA
Follistatin-related protein 3 (Homo sapiens), sequence (O95633 whole entry, looked up): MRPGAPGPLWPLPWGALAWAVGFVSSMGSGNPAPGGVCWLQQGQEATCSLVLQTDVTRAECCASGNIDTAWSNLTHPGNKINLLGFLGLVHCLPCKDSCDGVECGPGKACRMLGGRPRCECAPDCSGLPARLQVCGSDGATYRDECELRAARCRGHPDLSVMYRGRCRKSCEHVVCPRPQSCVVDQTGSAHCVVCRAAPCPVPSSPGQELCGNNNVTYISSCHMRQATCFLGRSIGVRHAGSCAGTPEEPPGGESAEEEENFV
Dickkopf-related protein 1 (Homo sapiens), sequence (O94907 whole entry, looked up): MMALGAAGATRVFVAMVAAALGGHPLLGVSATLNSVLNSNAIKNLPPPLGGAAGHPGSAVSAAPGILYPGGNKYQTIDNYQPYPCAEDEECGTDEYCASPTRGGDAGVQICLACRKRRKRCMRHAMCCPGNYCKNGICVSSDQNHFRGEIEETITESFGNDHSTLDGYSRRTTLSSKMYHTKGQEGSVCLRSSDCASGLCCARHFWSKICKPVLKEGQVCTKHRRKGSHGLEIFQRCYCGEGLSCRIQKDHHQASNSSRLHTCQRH
Torsin-1A-interacting protein 1 (Homo sapiens), sequence (Q5JTV8 whole entry, looked up): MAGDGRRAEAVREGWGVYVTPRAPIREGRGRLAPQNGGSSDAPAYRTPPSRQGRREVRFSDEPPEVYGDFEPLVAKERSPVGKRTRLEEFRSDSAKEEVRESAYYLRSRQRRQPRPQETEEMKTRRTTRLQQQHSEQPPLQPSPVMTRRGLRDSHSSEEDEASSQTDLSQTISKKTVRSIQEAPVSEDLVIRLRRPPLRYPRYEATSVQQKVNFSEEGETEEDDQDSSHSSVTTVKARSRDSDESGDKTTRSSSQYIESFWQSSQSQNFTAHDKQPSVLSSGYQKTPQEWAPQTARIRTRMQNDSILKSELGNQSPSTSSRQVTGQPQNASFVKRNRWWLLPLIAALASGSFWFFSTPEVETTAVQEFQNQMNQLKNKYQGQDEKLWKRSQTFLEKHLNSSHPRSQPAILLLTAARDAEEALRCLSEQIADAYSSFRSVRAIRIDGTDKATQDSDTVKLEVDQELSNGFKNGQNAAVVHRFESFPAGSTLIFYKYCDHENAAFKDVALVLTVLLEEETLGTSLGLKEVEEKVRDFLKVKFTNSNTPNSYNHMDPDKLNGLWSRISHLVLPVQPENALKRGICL
Left-right determination factor 2 (Homo sapiens), sequence (O00292 whole entry, looked up): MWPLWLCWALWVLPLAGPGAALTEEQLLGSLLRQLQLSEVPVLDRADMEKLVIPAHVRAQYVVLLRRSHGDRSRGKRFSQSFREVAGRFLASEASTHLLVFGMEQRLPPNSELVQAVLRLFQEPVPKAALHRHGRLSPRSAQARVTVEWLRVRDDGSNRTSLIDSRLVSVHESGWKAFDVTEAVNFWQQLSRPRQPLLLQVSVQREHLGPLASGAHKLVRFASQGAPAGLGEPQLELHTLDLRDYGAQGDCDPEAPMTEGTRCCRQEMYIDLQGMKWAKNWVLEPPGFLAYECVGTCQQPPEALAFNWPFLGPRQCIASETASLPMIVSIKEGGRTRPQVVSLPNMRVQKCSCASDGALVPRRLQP

Turning to `C=CCC(OC(C)=O)[C@@H]1[C@@H](N(Cc2cc3ccccc3o2)C(=O)c2ccc(C)cc2)c2cc(OCCCO)ccc2N1C(=O)c1ccc2ccccc2n1` (stereo not given in full), the composite z-score in experiment [1] is -0.222; in experiment [2], 0.164; in experiment [3], 0.504; in [5] it was -0.146; in [6] it was -0.216; in experiment [7], 0.311. Moreover, the composite z-score was 0.0952 in [8]; -0.0273 in experiment [9]; 1.51 in experiment [10]; -0.185 in [11]; 0.21 in experiment [13]; -0.197 in [14]. Moreover, the composite z-score in [15] is 0.574; in experiment [16], -0.148; in experiment [17] it was -0.043; in [18], 0.421; in [19], -0.0354; in experiment [20] it was 0.432. For the same compound, the z-score in [4] is -0.178 (inactive); in experiment [12] it was 0.725.
Take `O=C(O)[C@@H]1Cc2c([nH]c3ccccc23)[C@@H](c2ccccc2)N1`: the composite z-score in experiment [1] is 0.0269; in experiment [2], -0.317; in experiment [3], -0.58; in [5], 0.315; in experiment [6], 0.61; in experiment [7], 0.373. Further, the composite z-score in experiment [8] was 0.518; in experiment [9] it was 0.509; in experiment [10], -0.332; in experiment [11], 0.681; in [13], 0.414; in experiment [14], -0.106. Besides, the composite z-score was -0.568 in experiment [15]; -0.141 in experiment [16]; -0.124 in experiment [17]; -0.013 in [18]; 0.3 in experiment [19]; 0.236 in experiment [20]. For the same compound, the z-score in experiment [4] was -0.333 (inactive); in [12] it was -0.161.
For the compound `COC(=O)[C@H]1[C@@H]2COc3ccccc3[C@H]2N[C@H]1C(=O)OC`, the composite z-score in experiment [1] was 0.0829; in experiment [2] it was -0.0995; in [3], 0.0399; in [5] it was 0.348; in experiment [6] it was 0.332; in experiment [7] it was 0.261. In addition, the composite z-score in [8] is 0.327; in experiment [9], 0.0008; in [10], 0.0992; in experiment [11], -0.339; in experiment [13], 0.362; in experiment [14] it was 0.623. Moreover, the composite z-score in [15] is -0.266; in [16] it was -0.0161; in [17], -0.0626; in experiment [18], -0.223; in [19] it was 0.0767; in [20], 0.854. The z-score in [4] was -0.685 (inactive); in experiment [12], -0.591.
Regarding `C=CCNC(=O)[C@@H]1[C@H]2C(=O)O[C@H](c3ccccc3)[C@H](c3ccccc3)N2[C@H](c2ccc(OCCO)cc2)[C@@]12C(=O)N(C(=O)OCCOC)c1ccc(C#CC3(O)CCCCCC3)cc12`, the composite z-score in [1] came out at 1.12; in experiment [2], 0.342; in [3] it was 0.375; in [5], 0.325; in experiment [6], 0.871; in [7], 0.432. In addition, the composite z-score in experiment [8] worked out at 0.702; in [9] it was 0.125; in experiment [10], 1.34; in experiment [11] it was 0.692; in experiment [13], 0.507; in experiment [14] it was 1.82. The composite z-score in experiment [15] came out at 1.11; in experiment [16] it was 0.0267; in [17], 0.293; in experiment [18], 0.166; in [19], 1.2; in experiment [20], 1.97. In addition, the figures for the z-score in experiment [4] and in [12] were -0.929 (inactive) and -2.29, respectively.
In the case of `COC(=O)C1=CC(c2ccc(CO)cc2)=CC(c2cccs2)N(Cc2cccc(OC(F)(F)F)c2)C=C1C(=O)OC` (stereo not given), the composite z-score is 1.49 in experiment [1]; -0.0873 in experiment [2]; 0.428 in experiment [3]; 0.945 in [5]; 1.26 in experiment [6]; -0.41 in [7]. Besides, the composite z-score in [8] was 0.568; in [9] it was -0.0789; in experiment [10], 1.09; in experiment [11], 0.532; in [13], -0.0215; in [14], 2.19. Further, the composite z-score in experiment [15] was 0.815; in experiment [16], -0.0236; in experiment [17], 0.685; in experiment [18] it was 1.39; in experiment [19] it was 1.81; in experiment [20], 3.16. Further, the figures for the z-score in experiment [4] and in experiment [12] were 0.939 (inactive) and -1.84, respectively.
For `C[C@@H]1NC(=O)CC=C[C@@H](C)[C@@H]2C=C[C@H](O)[C@@H](COC(=O)[C@H](C)NC(=O)CC=C[C@@H](C)[C@@H]3C=C[C@H](O)[C@@H](COC1=O)O3)O2`, the composite z-score in experiment [1] is 0.231; in experiment [2] it was -0.555; in experiment [3] it was -0.925; in [5], 0.544; in experiment [6], 0.217; in experiment [7], 0.418. In addition, the composite z-score is 0.632 in experiment [8]; 0.849 in experiment [9]; 0.0277 in [10]; 0.0804 in experiment [11]; 0.0183 in experiment [13]; -0.417 in [14]. Further, the composite z-score in experiment [15] is -0.0969; in [16], -0.172; in [17] it was -0.426; in experiment [18], -0.134; in experiment [19], -0.166; in experiment [20], -0.64. Also, the z-score in experiment [4] is -1.61 (inactive); in [12] it was 0.128.
